# Data published in PubChem BioAssay.
# Calls of active or inactive are those of the source. Unless noted, the rule behind the calls is not given here.
# Key:
# [1] = system: XIP peptide (Xip251-270) binding; assay: XIP fragment 251-270 binding compounds – biochemical, small-molecule microarray, fluorescence 635/667 nm, 0.1 µg/mL protein, primary screen (AID 1182); conditions: fluorescent protein binding, 635 nm, higher = more signal, called active from +8 up or from −8 down
# XIP peptide (Xip251-270) = assay: compounds binding XIP fragment 251-270 – biochemical, small-molecule microarray, fluorescence 635/667 nm, 0.5 µg/mL protein, primary screen (AID 1183); conditions: fluorescence 635 nm, higher = more signal
# [2] = blood-stage malaria parasite viability loss – strain 3D7, DAPI fluorescence, 100 nL, primary screen (AID 1184);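 note: parasites grown inside human red blood cells in medium with human serum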; conditions: P. falciparum 3D7 growth, 3 d, higher = more signal
# [3] = target: Homeobox protein Hox-A13 (Mus musculus) (UniProt Q62424); assay: disruptors of Hoxa13 oligonucleotide interaction – biochemical, fluorescence polarization, labeled oligonucleotide, primary screen (AID 1185); conditions: Hoxa13:DNA binding, 15 min, higher = more signal, called active from +8 up or from −8 down
# [4] = blockers of DNA damage checkpoint Chk1 activation – imaging, HeLa, hydroxyurea, phospho-Chk1 antibody, percent positive cells, primary screen (AID 1186); conditions: hydroxyurea-induced phospho-Chk1 immunofluorescence imaging, higher = more signal
# [5] = blockers of DNA damage checkpoint Chk1 activation – imaging, HeLa, hydroxyurea, phospho-Chk1 nuclear intensity, primary screen (AID 1187); conditions: hydroxyurea-induced phospho-Chk1 immunofluorescence imaging, higher = more signal
# Sequence of Homeobox protein Hox-A13 (Mus musculus) (Q62424 whole entry, looked up): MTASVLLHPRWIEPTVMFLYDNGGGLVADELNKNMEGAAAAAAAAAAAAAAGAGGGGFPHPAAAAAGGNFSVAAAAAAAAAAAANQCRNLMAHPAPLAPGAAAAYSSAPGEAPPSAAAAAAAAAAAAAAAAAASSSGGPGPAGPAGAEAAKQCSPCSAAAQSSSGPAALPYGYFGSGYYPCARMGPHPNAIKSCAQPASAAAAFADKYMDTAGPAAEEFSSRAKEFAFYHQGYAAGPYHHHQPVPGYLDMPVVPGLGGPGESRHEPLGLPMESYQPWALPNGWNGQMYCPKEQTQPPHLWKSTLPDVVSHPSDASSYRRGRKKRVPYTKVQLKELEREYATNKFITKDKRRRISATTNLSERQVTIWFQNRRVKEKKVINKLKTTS
Compound,composite z-score [1],composite z-score (XIP peptide (Xip251-270)),z-score [2],z-score [3],z-score [4],z-score [5]
CCCCNC(=O)c1ccc(C#CC(C)(C)C)c(OC(C)=O)c1,0.0374 (inactive),0.222,-1.74,-5.71 (inactive),0.13 (inactive),0.411 (inactive)
COCCOC(=O)N1C(=O)[C@@]2(c3cc(C#CC4=CCCCC4)ccc31)[C@H](C(=O)Nc1nc3ccccc3s1)[C@H]1C(=O)O[C@H](c3ccccc3)[C@H](c3ccccc3)N1[C@@H]2c1ccc(O)cc1,-0.0082 (inactive),0.751,-0.259,-0.148 (inactive),-0.0232 (inactive),-0.0288 (inactive)
COCCCNC(=O)[C@@H]1c2ccccc2C(=O)N(C(C)C)[C@H]1c1ccc(CO)cc1,0.147 (inactive),-0.0343,-0.324,-1.03 (inactive),-0.244 (inactive),-0.504 (inactive)
CO[C@H]1O[C@H](CO)[C@@H](OC(=O)CCc2ccccc2)[C@@H]2OC(=O)[C@@H](Cc3ccccc3)C/C=C/C[C@H](Cc3ccccc3)C(=O)O[C@@H]12,-0.315 (inactive),0.506,-0.655,-3.06 (inactive),-0.682 (inactive),-0.379 (inactive)
[N-]=[N+]=Nc1ccccc1[C@H]1OC(c2ccc(OCCCO)cc2)=N[C@@]1(Cc1ccccc1)C(=O)NCCN1CCOCC1,0.0125 (inactive),0.83,-2.18,-2.71 (inactive),-0.116 (inactive),0.205 (inactive)
C#Cc1cc2ccccc2oc1=O,0.151 (inactive),0.35,-0.744,-1.51 (inactive),0.318 (inactive),-0.6 (inactive)
COc1ccc(CCNC(=O)[C@@]2(Cc3ccccc3I)c3ccccc3C(=O)N(C3CCCCC3)[C@H]2c2ccc(CO)cc2)cc1,0.898 (inactive),0.372,-2.22,-2.56 (inactive),-0.312 (inactive),-0.543 (inactive)
COC(=O)[C@@]1(Cc2ccc(OC)cc2)[C@H]2c3cc(C(=O)N4CCCC4)n(CCc4c[nH]c5ccc(OC)cc45)c3C[C@H]2CN1C(=O)c1ccccc1,0.203 (inactive),0.0718,-1.71,-2.82 (inactive),0.513 (inactive),0.399 (inactive)
NCCCCCNC(=O)[C@@H]1C[C@@H]2C(=O)N[C@@H](CCCCN)C(=O)N2[C@@H]1c1ccc(O)cc1,0.439 (inactive),0.827,-1.56,1.23 (inactive),-0.484 (inactive),-0.497 (inactive)
O=C1C[C@]2(c3ccc([N+](=O)[O-])cc3)C(=O)N(C3CC3)c3cc(CO)ccc3[C@H]2N1CC12CC3CC(CC(C3)C1)C2,0.196 (inactive),0.463,-1.38,-0.902 (inactive),-0.0994 (inactive),-0.497 (inactive)
CCOC(=O)C[C@H]1[C@H](OC(=O)c2ccccc2-c2ccccc2)[C@@H](NC(=O)c2ccc3ccccc3n2)c2cc(OCCCO)ccc2N1C(=O)Cc1ccc(OC)cc1,-0.0195 (inactive),-0.203,-1.64,-2.31 (inactive),0.332 (inactive),-0.135 (inactive)
COC(=O)[C@@]1(Cc2ccc(F)cc2)[C@H]2c3cc(C(=O)N(C)C)n(Cc4ccc(OC(F)(F)F)cc4)c3C[C@H]2CN1C(=O)c1ccccc1,0.342 (inactive),-0.133,0.595,-0.102 (inactive),0.233 (inactive),0.579 (inactive)
CCCNC(=O)[C@@]1(Sc2ccc(C)cc2)CC(=O)N(C2Cc3ccccc3C2)[C@@H]1c1ccc(CO)cc1I,0.0241 (inactive),0.733,0.441,-2.68 (inactive),0.34 (inactive),0.78 (inactive)
CCOC(=O)C[C@H]1[C@H](OC(=O)Cc2ccc3c(c2)OCO3)[C@@H](NC(=O)c2ccc3ccccc3n2)c2cc(OCCCO)ccc2N1C(=O)c1ccc2ccccc2n1,-0.113 (inactive),0.66,-2.58,-2.98 (inactive),-0.663 (inactive),-0.162 (inactive)
COCCOC(=O)N1C(=O)[C@@]2(c3cc(C#CCC(C(=O)OC)C(=O)OC)ccc31)[C@H](c1ccc(OCCO)cc1)N1[C@H](c3ccccc3)[C@H](c3ccccc3)OC(=O)[C@H]1[C@@H]2C(=O)N1CCc2cc(OC)c(OC)cc2C1,1.24 (inactive),0.727,-2,2.86 (inactive),-0.0277 (inactive),0.246 (inactive)
O=C1O[C@@H](c2ccccc2)[C@@H](c2ccccc2)N2[C@@H](c3ccc(OCCO)cc3)[C@]3(C(=O)Nc4ccc(C#CC5=CCCCC5)cc43)[C@@H](C(=O)NC[C@H](O)c3ccccc3)[C@H]12,0.127 (inactive),0.693,-1.35,3.28 (inactive),0.27 (inactive),0.433 (inactive)
CCOC(=O)C[C@H]1[C@H](OC(=O)c2cc3ccccc3oc2=O)[C@@H](NC(=O)c2ccc3ccccc3n2)c2cc(OCCCO)ccc2N1C(=O)Cc1ccc(OC)cc1,-0.816 (inactive),0.71,-1.42,-3.15 (inactive),0.458 (inactive),-0.301 (inactive)
CCCC[C@@H](O)C1=C(COC)C[C@H]2C(=O)N(C)C(=O)[C@H]2[C@H]1CO,-0.703 (inactive),0.336,-0.68,-1.8 (inactive),-0.476 (inactive),0.0423 (inactive)
CCOC(=O)C1=C[C@@H](C(C)C)N(S(=O)(=O)c2ccc(C)cc2)[C@H]1c1ccc(C(F)(F)F)cc1,0.438 (inactive),0.555,-1.88,-0.498 (inactive),0.389 (inactive),0.112 (inactive)
O=C(O)[C@@H]1[C@@H]2C(=O)N(c3ccccc3)C(=O)[C@@H]2C[C@@H]1Sc1ccccc1,-0.213 (inactive),0.463,0.0183,-2.65 (inactive),0.701 (inactive),-0.162 (inactive)
CO[C@H]1O[C@H](CO)[C@@H](OC(=O)Nc2ccccc2)[C@H](OC(=O)c2cc3ccccc3[nH]2)[C@H]1OC(=O)c1cc2ccccc2[nH]1,2.41 (inactive),0.783,-1.83,-4.4 (inactive),-0.389 (inactive),-0.562 (inactive)
CC(C)=C1C(=O)C(c2ccccc2)=C2CN3C(=O)N(CCc4ccccc4)C(=O)[C@]3(Cc3ccc(C(F)(F)F)cc3)[C@H]21,1.05 (inactive),-0.498,-0.503,-1.59 (inactive),0.551 (inactive),0.465 (inactive)
CCOC(=O)C1=CC[C@@H](c2ccccc2F)N(S(=O)(=O)c2ccc(C)cc2)[C@H]1c1ccccc1,-0.0895 (inactive),0.563,-2.02,1.41 (inactive),0.0286 (inactive),-0.82 (inactive)
C=CCNC(=O)[C@@H]1[C@H]2C(=O)O[C@H](c3ccccc3)[C@H](c3ccccc3)N2[C@H](c2ccc(O)cc2)[C@@]12C(=O)N(C(=O)OCCOC)c1ccc(C#CC3=CCCCC3)cc12,0.423 (inactive),0.672,0.608,-0.465 (inactive),-0.472 (inactive),-1.01 (inactive)
COc1cc2c(cc1O)C(c1ccc(CN3CCCC3)cc1)N(Cc1cc3c(cc1Br)OCO3)CC2 (stereo not given),0.0473 (inactive),0.723,-2.36,-1.73 (inactive),0.055 (inactive),0.174 (inactive)
